# Data taken from PubChem BioAssay AID1159580 (chemical genetic matrix, 2015).
# About 2,000 (36%) of roughly 5,500 compounds were called active. Another 18% or so got no clear call; they are omitted. Some of the results follow. Values without a mark were called inactive. Rule as the data show it: active = normalized growth mostly below about 0.91 (no sharp cut-off); inconclusive = no clear call, values can overlap the other calls; inactive = mostly above about 0.92.
# Assay: chemical genetic growth profiling, strain panel (AID 1159580);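 also: tested at 20 µM; growth read once vehicle control cultures reached saturation at 30 °C; 1 = growth at the plate median or of vehicle wells; lower values mean less growth of the strain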
# Details: S. cerevisiae deletion strains, growth OD
structure (smiles),measurement,setting,value
C#CCCCCCCCCCCCC(=O)CC(O)COC(C)=O (centres undefined),normalized growth,"locus YAL013W, strain DEP1, stronger effect = lower value",0.909 (active)
same,normalized growth,"locus YAL021C, strain ccr4, stronger effect = lower value",0.964
same,normalized growth,"locus YAL026C, strain drs2, stronger effect = lower value",0.982
same,normalized growth,"locus YAL030W, strain snc1, stronger effect = lower value",0.983
same,normalized growth,"locus YBL061C, strain skt5, stronger effect = lower value",0.977
same,normalized growth,"locus YBR009C, strain hhf1, stronger effect = lower value",0.991
same,normalized growth,"locus YBR021W, strain FUR4, stronger effect = lower value",0.91
same,normalized growth,"locus YBR023C, strain chs3, stronger effect = lower value",0.978
same,normalized growth,"locus YBR171W, strain sec66, stronger effect = lower value",0.963
same,normalized growth,"locus YBR229C, strain ROT2, stronger effect = lower value",0.953
same,normalized growth,"locus YBR231C, strain swc5, stronger effect = lower value",0.977
same,normalized growth,"locus YBR279W, strain paf1, stronger effect = lower value",0.986
same,normalized growth,"locus YCL011C, strain gbp2, stronger effect = lower value",0.936
same,normalized growth,"locus YCL016C, strain dcc1, stronger effect = lower value",0.984
same,normalized growth,"locus YCL029C, strain bik1, stronger effect = lower value",0.901 (active)
same,normalized growth,"locus YCL061C, strain MRC1, stronger effect = lower value",0.999
same,normalized growth,"locus YCL069W, strain vba3, stronger effect = lower value",0.975
same,normalized growth,"locus YCR088W, strain abp1, stronger effect = lower value",0.974
same,normalized growth,"locus YDL005C, strain med2, stronger effect = lower value",0.967
same,normalized growth,"locus YDL035C, strain GPR1, stronger effect = lower value",0.8 (active)
same,normalized growth,"locus YDL040C, strain nat1, stronger effect = lower value",0.99
same,normalized growth,"locus YDL074C, strain BRE1, stronger effect = lower value",0.622 (active)
same,normalized growth,"locus YDL101C, strain DUN1, stronger effect = lower value",0.84 (active)
same,normalized growth,"locus YDL134C, strain PPH21, stronger effect = lower value",0.807 (active)
same,normalized growth,"locus YDL185W, strain tfp1, stronger effect = lower value",0.959
same,normalized growth,"locus YDL192W, strain arf1, stronger effect = lower value",0.912 (active)
same,normalized growth,"locus YDR001C, strain nth1, stronger effect = lower value",0.991
same,normalized growth,"locus YDR069C, strain doa4, stronger effect = lower value",0.966
same,normalized growth,"locus YDR101C, strain arx1, stronger effect = lower value",0.881 (active)
same,normalized growth,"locus YDR137W, strain rgp1, stronger effect = lower value",0.854
same,normalized growth,"locus YDR150W, strain NUM1, stronger effect = lower value",0.964
same,normalized growth,"locus YDR159W, strain sac3, stronger effect = lower value",0.989
same,normalized growth,"locus YDR162C, strain NBP2, stronger effect = lower value",0.642 (active)
same,normalized growth,"locus YDR195W, strain ref2",1.04
same,normalized growth,"locus YDR297W, strain sur2, stronger effect = lower value",0.979
same,normalized growth,"locus YDR318W, strain mcm21, stronger effect = lower value",0.819 (active)
same,normalized growth,"locus YDR334W, strain swr1, stronger effect = lower value",0.98
same,normalized growth,"locus YDR335W, strain msn5, stronger effect = lower value",0.973
same,normalized growth,"locus YDR388W, stronger effect = lower value",0.975
same,normalized growth,"locus YDR392W, strain spt3, stronger effect = lower value",0.476 (active)
same,normalized growth,"locus YDR502C, strain sam2, stronger effect = lower value",0.799 (active)
same,normalized growth,"locus YEL003W, strain gim4, stronger effect = lower value",0.951
same,normalized growth,"locus YEL037C, strain rad23, stronger effect = lower value",0.979
same,normalized growth,"locus YEL061C, strain CIN8 (second series), stronger effect = lower value",0.98
same,normalized growth,"locus YEL061C, strain CIN8, stronger effect = lower value",0.855 (active)
same,normalized growth,"locus YER015W, strain faa2, stronger effect = lower value",0.991
same,normalized growth,"locus YER016W, strain bim1, stronger effect = lower value",0.99
same,normalized growth,"locus YER110C, stronger effect = lower value",0.967
same,normalized growth,"locus YER111C, strain swi4, stronger effect = lower value",0.964
same,normalized growth,"locus YER155C, strain BEM2 (second series), stronger effect = lower value",0.9
same,normalized growth,"locus YER155C, strain BEM2, stronger effect = lower value",0.585 (active)
same,normalized growth,"locus YER167W, strain BCK2, stronger effect = lower value",0.807 (active)
same,normalized growth,"locus YFR010W, strain ubp6, stronger effect = lower value",0.974
same,normalized growth,"locus YGL078C, strain dbp3, stronger effect = lower value",0.916 (active)
same,normalized growth,"locus YGL086W, strain mad1, stronger effect = lower value",0.867 (active)
same,normalized growth,"locus YGL167C, strain pmr1, stronger effect = lower value",0.991
same,normalized growth,"locus YGL173C, strain kem1, stronger effect = lower value",0.979
same,normalized growth,"locus YGL227W, strain vid30, stronger effect = lower value",0.974
same,normalized growth,"locus YGL240W, strain doc1, stronger effect = lower value",0.969
same,normalized growth,"locus YGL248W, strain PDE1, stronger effect = lower value",0.788 (active)
same,normalized growth,"locus YGL253W, strain hxk2, stronger effect = lower value",0.981
same,normalized growth,"locus YGR078C, strain PAC10, stronger effect = lower value",0.708 (active)
same,normalized growth,"locus YGR135W, strain pre9, stronger effect = lower value",0.739 (active)
same,normalized growth,"locus YGR229C, strain SMI1, stronger effect = lower value",0.651 (active)
same,normalized growth,"locus YGR252W, strain gcn5, stronger effect = lower value",0.705 (active)
same,normalized growth,"locus YHR013C, strain ard1, stronger effect = lower value",0.849
same,normalized growth,"locus YHR027C, strain rpn1, stronger effect = lower value",0.989
same,normalized growth,"locus YHR030C, strain SLT2, stronger effect = lower value",0.911 (active)
same,normalized growth,"locus YHR079C, strain IRE1 (second series), stronger effect = lower value",0.816 (active)
same,normalized growth,"locus YHR094C, strain hxt1, stronger effect = lower value",0.961
same,normalized growth,"locus YHR129C, strain ARP1, stronger effect = lower value",0.837 (active)
same,normalized growth,"locus YHR142W, strain chs7, stronger effect = lower value",0.884
same,normalized growth,"locus YHR200W, strain rpn10, stronger effect = lower value",0.977
same,normalized growth,"locus YIL066C, strain RNR3, stronger effect = lower value",0.722 (active)
same,normalized growth,"locus YIL073C, strain SPO22, stronger effect = lower value",0.739
same,normalized growth,"locus YIL125W, strain kgd1, stronger effect = lower value",0.97
same,normalized growth,"locus YIR030C, strain dcg1, stronger effect = lower value",0.945
same,normalized growth,"locus YJL092W, strain hpr5, stronger effect = lower value",0.965
same,normalized growth,"locus YJL095W, strain BCK1 (second series), stronger effect = lower value",0.985
same,normalized growth,"locus YJL095W, strain BCK1, stronger effect = lower value",0.665 (active)
same,normalized growth,"locus YJL115W, strain asf1, stronger effect = lower value",0.991
same,normalized growth,"locus YJL129C, strain trk1, stronger effect = lower value",0.843 (active)
same,normalized growth,"locus YJL134W, strain LCB3, stronger effect = lower value",0.892 (active)
same,normalized growth,"locus YJL154C, strain vps35, stronger effect = lower value",0.984
same,normalized growth,"locus YJL164C, strain tpk1, stronger effect = lower value",0.945
same,normalized growth,"locus YJL166W, strain qcr8, stronger effect = lower value",0.909
same,normalized growth,"locus YJL168C, strain set2, stronger effect = lower value",0.979
same,normalized growth,"locus YJL187C, strain SWE1 (second series), stronger effect = lower value",0.839 (active)
same,normalized growth,"locus YJL187C, strain SWE1, stronger effect = lower value",0.978
